The values that follow come from PubChem BioAssay (NCI).

About 83,000 compounds went through this panel and 20% of them were active in at least one assay; those are over-represented in the sample as a whole.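 Single-concentration screen, 48 h exposure, 96-well plates. Endpoint: percent growth. Below 10 = active.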 Unmarked numbers belong to inactive results. Active and inactive are the calls of the source.

This assay has as its system MDA-MB-468 breast. The experiment in a line: NCI-60 one-dose screen, 48 h (100 = growth as untreated, 0 = no growth, -100 = all killed).

Turning to `O=c1ccn2c(n1)OC1CC2OC1COC(c1ccccc1)(c1ccccc1)c1ccccc1` (centres undefined), the growth by setting is: (10 µM) 102%; (100 µM) 56.9%.

For `CC(=O)/C=C/c1ccc(N(C)Cc2ccc(C(C)(C)C)cc2)cc1`, the growth reads like this: (10 µM) 86%; (100 µM) -71.8% (active).

`O=C(Nc1cccc(Br)c1)Oc1cccc2cccnc12`: the growth reads like this: (10 µM) 103%; (100 µM) -8.71% (active).

For `O=C(/C=C/c1cccc(Oc2ccc(Cl)cc2)c1)c1ccccc1`, the growth (10 µM) is 110% and the growth (100 µM) was -36.3% (active).

`COc1ccc(Nc2nn3c(SCC(=O)c4ccc(C)cc4)nnc3s2)cc1`: the growth (10 µM unless noted) was 87.1%.
